Experimental data published in PubChem BioAssay (NCATS).
Records with an inconclusive call do not appear. Entries that show only a call come without a potency. The source made the active and inactive calls. Unless noted, the call rests on the fitted dose curve; in most records, active means well fitted curve in the direction sought with a large enough effect; inconclusive means small, poorly fitted or top-dose-only effect, or another doubt; inactive means no such curve, though single readings can be large; an effect the other way counts as inactive or inconclusive.

Experiments:
[1] = qHTS for differential inhibitors of proliferation of Plasmodium falciparum line 7G8 (AID 1815);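 further: parasite growth measured after three days of incubation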; further: potency means the concentration at half of the fitted maximal effect
[2] = qHTS for differential inhibitors of proliferation of Plasmodium falciparum line GB4 (AID 1816); conditions: Potency: Plasmodium falciparum GB4 proliferation inhibition;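 further: parasite growth measured after 72 h incubation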; further: potency means the concentration at half of the fitted maximal effect
[3] = qHTS for differential inhibitors of proliferation of Plasmodium falciparum line D10 (AID 1877);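 further: parasites grown with compound for 72 h before DNA staining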; further: potency means the concentration at half of the fitted maximal effect
[4] = qHTS for differential inhibitors of proliferation of Plasmodium falciparum line Dd2 (AID 1882); conditions: Potency: Plasmodium falciparum Dd2 proliferation inhibition; further: nearly all actives have a fitted effect of over 65% in size; further: potency means the concentration at half of the fitted maximal effect
Summary of the method: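 RBC culture, 0.3% parasitemia / 2.5% Hct final; cpd added by pin tool in DMSO; 72 h, 37 C, 5% CO2; lysis buffer + SYBR Green I, o/n RT dark; FI 485/535; norm. to artemisinin 0.29 uM and DMSO.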

[5] = target: Ferritin light chain (Equus caballus) (UniProt P02791); experiment: qHTS Validation Assay for Identification of Novel General Anesthetics (AID 2323); further: series mostly up to about 77 µM
Chain of Ferritin light chain (Equus caballus) (P02791 2-175 limits assumed): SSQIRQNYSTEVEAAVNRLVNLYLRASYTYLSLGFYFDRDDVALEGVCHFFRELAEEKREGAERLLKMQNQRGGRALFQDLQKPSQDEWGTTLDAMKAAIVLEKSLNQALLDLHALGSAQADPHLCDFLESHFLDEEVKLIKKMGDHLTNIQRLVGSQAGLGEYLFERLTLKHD
Summary of the method: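 Competitive displacement of profluorescent 1-aminoanthracene (1-AMA, 50% saturated solution in PBS) from 10 uM horse-spleen apoferritin. Compounds incubated 10 min at room temperature; fluorescence read at 380 nm excitation/535 nm emission, normalized to free 1-AMA and complex, fitted with four-parameter Hill equation.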

[6] = target: ATP-dependent DNA helicase Q1 (Homo sapiens) (UniProt P46063); experiment: qHTS Validation Assay for Inhibitors of RecQ-Like Dna Helicase 1 (RECQ1) (AID 2353)
Chain of ATP-dependent DNA helicase Q1 (Homo sapiens) (P46063 whole entry, looked up): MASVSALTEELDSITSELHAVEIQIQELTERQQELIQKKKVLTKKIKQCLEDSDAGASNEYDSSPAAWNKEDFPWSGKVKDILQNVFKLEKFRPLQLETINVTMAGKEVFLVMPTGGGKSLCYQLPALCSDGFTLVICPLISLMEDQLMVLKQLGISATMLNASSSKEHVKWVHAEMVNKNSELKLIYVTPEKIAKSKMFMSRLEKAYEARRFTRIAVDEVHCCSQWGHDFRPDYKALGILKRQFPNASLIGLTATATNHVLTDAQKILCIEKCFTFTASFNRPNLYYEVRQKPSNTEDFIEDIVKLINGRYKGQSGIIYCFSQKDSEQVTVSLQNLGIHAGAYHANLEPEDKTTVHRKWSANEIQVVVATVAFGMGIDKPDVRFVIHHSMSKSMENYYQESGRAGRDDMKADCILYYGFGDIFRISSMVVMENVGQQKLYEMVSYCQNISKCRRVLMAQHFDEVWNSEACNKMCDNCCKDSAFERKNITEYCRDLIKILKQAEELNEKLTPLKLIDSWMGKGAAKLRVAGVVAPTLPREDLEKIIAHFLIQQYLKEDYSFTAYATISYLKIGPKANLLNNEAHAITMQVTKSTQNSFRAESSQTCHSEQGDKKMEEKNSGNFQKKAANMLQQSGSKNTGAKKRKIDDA
Summary of the method: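 RECQ1T1 50 nM; forked duplex (20 bp + 30-nt ss tails) 200 nM, ATP 2 mM final; pH 8.0, 2 mM MgCl2, 2.5 ug/ml poly(dI-dC); 15 min compound preincubation; discontinuous kinetic read over 2 h at RT.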

[7] = Cytometric Cell-Based qHTS for Inhibitors of the mTORC1 Signaling Pathway in MEF (Tsc2-/-, p53-/-) Cells (AID 2660);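 further: Tsc2 and p53 null MEFs carrying empty vector with compound for 24 h; percent of cells above a phospho-rpS6 to PI ratio cutoff in each well; series mostly up to about 38 µM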
Summary of the method: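 Immunofluorescence qHTS of rpS6 Ser235/236 phosphorylation: MEFs (Tsc2-/-, p53-/-) treated 24 h, 37 C, in DMEM + 10% FBS. Alexa-488 signal normalized to PI count, referenced to rapamycin (7.5 nM) and DMSO; PI cell number recorded for viability.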

[8] = High Content Imaging Cell-Based qHTS for Inhibitors of the mTORC1 Signaling Pathway in MEF (Tsc2-/-, p53-/-) Cells (AID 2666);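 further: percent of cells scored positive for phospho-rpS6 Ser235/236 immunostaining by imaging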
Summary of the method: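 MEF Tsc2-/- p53-/- (empty vector), DMEM/10% FBS; cpd 24 h 37 °C; PFA fix, Alexa-488 p-rpS6 S235/236 Ab, Hoechst; imaged; rapamycin-defined inhibition; % positive cells/well.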

[9] = High Content Imaging Cell-Based qHTS for Inhibitors of the mTORC1 Signaling Pathway in MEF Cells (AID 2667); further: potency means the concentration at half of the fitted maximal effect
Summary of the method: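 Read-out is the share of phospho-rpS6-positive cells per well, from Hoechst-normalized Alexa-488 Ser235/236 staining imaged on IN Cell. Cells: WT Tsc2-expressing Tsc2-/-, p53-/- MEFs exposed to compound for 24 hrs.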

[10] = Cytometry Cell-Based qHTS for Inhibitors of the mTORC1 Signaling Pathway in MEF cells (AID 2668);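 further: Tsc2-/- p53-/- mouse embryonic fibroblasts stably re-expressing wild-type Tsc2; percent cells positive for phospho-rpS6 Ser235/236 relative to propidium iodide stain; series mostly up to about 38 µM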
Summary of the method: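 WT MEFs (Tsc2-/-, p53-/- stably re-expressing WT Tsc2) in DMEM + 10% FBS received compounds 24 hrs after plating, for 24 hrs at 37 degree Celsius. Fixed cells stained with Alexa-488 anti-phospho-rpS6 Ser235/236 and propidium iodide; laser-scanning cytometry read-out.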

[11] = Validation screen for inhibitors of Lassa infection (AID 463096; calls by dose curve; further: potency means the concentration at half of the fitted maximal effect)
[12] = Validation screen for small molecules that induce DNA re-replication in MCF 10A normal breast cells (AID 463097); further: nearly all actives have a fitted effect of over 60% in size; further: potency means the concentration at half of the fitted maximal effect
Summary of the method: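 Readout: Hoechst nuclear fluorescence intensity, 405 ex / 500-530 em, by scanning plate imager; re-replication scored as increase in nuclei with elevated DNA content. Cells exposed to compound 48 hr, 37 C, 5% CO2 beforehand.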

[13] = target: Ubiquitin carboxyl-terminal hydrolase 2 (Homo sapiens) (UniProt O75604); experiment: qHTS Validation Assay for Inhibitors of Ubiquitin-specific Protease USP2a Using CHOP2 as the Reporter (AID 463106); further: potency means the concentration at half of the fitted maximal effect
Chain of Ubiquitin carboxyl-terminal hydrolase 2 (Homo sapiens) (O75604 whole entry, looked up): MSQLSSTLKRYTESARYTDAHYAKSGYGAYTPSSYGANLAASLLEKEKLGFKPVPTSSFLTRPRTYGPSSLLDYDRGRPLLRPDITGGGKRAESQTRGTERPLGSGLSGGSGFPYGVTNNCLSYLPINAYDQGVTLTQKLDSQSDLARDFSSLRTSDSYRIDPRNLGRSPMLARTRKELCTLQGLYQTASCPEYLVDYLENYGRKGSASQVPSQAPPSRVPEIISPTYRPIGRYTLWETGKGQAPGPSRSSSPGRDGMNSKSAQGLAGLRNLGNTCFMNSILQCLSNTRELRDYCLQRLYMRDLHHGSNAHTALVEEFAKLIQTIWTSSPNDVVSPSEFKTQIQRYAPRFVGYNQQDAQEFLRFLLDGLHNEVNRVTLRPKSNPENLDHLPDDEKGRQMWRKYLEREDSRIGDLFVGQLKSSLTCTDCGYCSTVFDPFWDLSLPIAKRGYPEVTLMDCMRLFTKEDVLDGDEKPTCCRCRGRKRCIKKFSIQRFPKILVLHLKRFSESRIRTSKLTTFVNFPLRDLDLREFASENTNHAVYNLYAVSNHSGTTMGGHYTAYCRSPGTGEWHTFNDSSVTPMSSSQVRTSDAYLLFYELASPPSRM
Summary of the method: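 Fluorescence read-out at Ex 485nm/Em 531nm after 60min RT, following addition of 25nM Ub-CHOP2 plus 25nM reporter substrate to USP2 core (10nM) pretreated 30min with compound. Data normalized to NEM full inhibition; concentration-response curves fitted.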

[14] = qHTS for differential inhibitors of proliferation of Plasmodium falciparum line 3D7 (AID 1876); further: potency means the concentration at half of the fitted maximal effect
[15] = qHTS for differential inhibitors of proliferation of Plasmodium falciparum line W2 (AID 1883); conditions: Potency: Plasmodium falciparum W2 proliferation inhibition;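 further: parasites grown with compound for 72 h before lysis and staining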; further: potency means the concentration at half of the fitted maximal effect
[16] = qHTS for differential inhibitors of proliferation of Plasmodium falciparum line HB3 (AID 1886); conditions: Potency: Plasmodium falciparum HB3 proliferation inhibition;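 further: parasites grown with compound for 72 h before SYBR Green readout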; further: potency means the concentration at half of the fitted maximal effect
[17] = qHTS Assay for Modulators of Human Peripheral Myelin Protein 22 (PMP22) Expression/Activity (AID 1967; active means well fitted curve in the direction sought with a large enough effect in the signal ratio; the % refers to the signal ratio)
Summary of the method: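 MSC80 mouse Schwann cells stably carrying Pmp22 promoter–green click beetle luciferase plus EF-alpha–red luciferase control were dosed for 24h at 37 °C. Dual-colour luminescence was filter-overlap corrected; %Activity came from green/red ratio versus untreated cells.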

[18] = target: RecQ-like DNA helicase BLM (Homo sapiens) (UniProt P54132); experiment: qHTS Validation Assay for Inhibitors of Bloom's syndrome helicase (BLM) (AID 2364); further: potency means the concentration at half of the fitted maximal effect
Chain of RecQ-like DNA helicase BLM (Homo sapiens) (P54132 whole entry, looked up): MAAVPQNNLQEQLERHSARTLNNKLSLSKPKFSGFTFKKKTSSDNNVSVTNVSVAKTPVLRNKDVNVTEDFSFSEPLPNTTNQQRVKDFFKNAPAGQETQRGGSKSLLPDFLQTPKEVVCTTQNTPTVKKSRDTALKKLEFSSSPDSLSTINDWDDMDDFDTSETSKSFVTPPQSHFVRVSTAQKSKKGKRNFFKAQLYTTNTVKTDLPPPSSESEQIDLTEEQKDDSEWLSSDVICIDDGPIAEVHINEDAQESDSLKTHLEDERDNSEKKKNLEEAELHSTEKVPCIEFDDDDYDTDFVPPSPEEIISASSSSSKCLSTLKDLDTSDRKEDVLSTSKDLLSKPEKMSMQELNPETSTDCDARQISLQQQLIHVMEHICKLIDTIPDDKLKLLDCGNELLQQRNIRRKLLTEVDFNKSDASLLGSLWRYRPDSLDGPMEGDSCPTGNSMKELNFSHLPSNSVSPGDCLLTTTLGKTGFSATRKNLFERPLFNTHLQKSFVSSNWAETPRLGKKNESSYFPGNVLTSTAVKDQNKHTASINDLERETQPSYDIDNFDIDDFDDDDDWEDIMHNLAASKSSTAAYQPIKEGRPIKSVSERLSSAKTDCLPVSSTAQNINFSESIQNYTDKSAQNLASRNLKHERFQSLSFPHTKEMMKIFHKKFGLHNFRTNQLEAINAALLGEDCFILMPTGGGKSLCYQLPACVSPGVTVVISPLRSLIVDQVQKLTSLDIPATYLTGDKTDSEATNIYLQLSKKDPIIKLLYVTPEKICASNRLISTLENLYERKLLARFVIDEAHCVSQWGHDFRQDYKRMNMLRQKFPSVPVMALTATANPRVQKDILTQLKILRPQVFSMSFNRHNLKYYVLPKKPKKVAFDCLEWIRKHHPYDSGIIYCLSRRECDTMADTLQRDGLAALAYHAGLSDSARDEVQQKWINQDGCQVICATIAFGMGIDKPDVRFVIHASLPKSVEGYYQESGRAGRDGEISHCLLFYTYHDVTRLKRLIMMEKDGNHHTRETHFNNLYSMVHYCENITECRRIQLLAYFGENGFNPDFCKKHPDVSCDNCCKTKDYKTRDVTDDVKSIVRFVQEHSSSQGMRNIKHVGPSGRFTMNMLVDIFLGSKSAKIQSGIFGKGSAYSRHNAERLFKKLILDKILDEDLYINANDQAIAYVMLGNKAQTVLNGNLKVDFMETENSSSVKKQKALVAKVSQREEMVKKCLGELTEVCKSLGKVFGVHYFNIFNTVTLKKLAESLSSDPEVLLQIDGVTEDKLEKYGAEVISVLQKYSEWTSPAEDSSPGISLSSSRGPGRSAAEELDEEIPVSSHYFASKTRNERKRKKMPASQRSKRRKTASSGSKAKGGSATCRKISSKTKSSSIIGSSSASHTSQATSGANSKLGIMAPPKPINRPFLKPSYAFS
Summary of the method: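 50 nM BLM preincubated 15 min at room temperature with compound in pH 8.0 Tris buffer containing 2.5 ug/ml poly(dI-dC); started with 200 nM TAMRA/BHQ-2 forked duplex and 2 mM ATP (final). Unwinding read as TAMRA fluorescence increase, two reads 2 h apart.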

[19] = target: Endonuclease 4 (Escherichia coli (strain K12)) (UniProt P0A6C1); experiment: Counterscreen for APE1 Inhibitors: qHTS Validation Assay for Inhibitors of Endonuclease IV (AID 1708)
Summary of the method: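 Read-out: fluorescence rise (ex 525/em 598 nm) from incision of a TAMRA/BHQ-2 double-stranded THF abasic-site substrate (50 nM), measured kinetically; third-minus-first read difference gave reaction progress. Enzyme 2 nM.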

| Compound | Potency [1] | Potency [2] | Potency [3] | Potency [4] | outcome [5] | outcome [6] | Potency [7] | Potency [8] | Potency [9] | Potency [10] | Potency [11] | Potency [12] | Potency [13] | Potency [14] | Potency [15] | Potency [16] | outcome [17] | Potency [18] | Potency [19] |
| --- | --- | --- | --- | --- | --- | --- | --- | --- | --- | --- | --- | --- | --- | --- | --- | --- | --- | --- | --- |
| CCCCc1ccc(C(=O)O)nc1 | inactive | inactive | inactive | inactive | inactive | inactive | inactive | inactive | inactive | inactive | inactive | inactive | inactive |  |  |  |  |  |  |
| CCCN1CCO[C@@H]2c3cc(O)ccc3OC[C@H]21 | inactive | inactive | inactive | inactive | inactive | inactive | inactive | inactive | inactive | inactive | inactive | inactive | inactive | inactive | inactive | inactive | inactive | inactive |  |
| NC(N)=NOCCC(N)C(=O)O (configuration not stated) | inactive | inactive | inactive | inactive | inactive | inactive | inactive | inactive | inactive | inactive | inactive | inactive | inactive | inactive | inactive | inactive | inactive |  |  |
| Cn1cnc(CCN)c1 | inactive | inactive | inactive | inactive | inactive | inactive | inactive | inactive | inactive |  | inactive | inactive | inactive | inactive | inactive | inactive | inactive | inactive |  |
| CC[C@@]1(O)C(=O)OCc2c1cc1n(c2=O)Cc2cc3ccccc3nc2-1 | 1.41 µM (active) | 0.794 µM (active) | 1.12 µM (active) | 1 µM (active) |  | inactive | inactive | inactive | 0.104 µM (active) |  |  |  | inactive | 0.794 µM (active) | 0.794 µM (active) | 0.794 µM (active) |  |  |  |
| CN1C2CCC1CC(OC(=O)c1cc(Cl)cc(Cl)c1)C2 (configuration not stated) | 6.31 µM (active) | 12.6 µM (active) |  | inactive | inactive | inactive | inactive | inactive | inactive |  | inactive |  | inactive | 10 µM (active) | 8.91 µM (active) |  |  | inactive |  |
| O=C(O)[C@@H]1CCN1 | inactive | inactive | inactive | inactive | inactive | inactive | inactive | inactive | inactive | inactive | inactive | inactive | inactive | inactive | inactive | inactive | inactive |  |  |
| Clc1ccc(C(c2ccc(Cl)cc2)n2cc[n+](CC(OCc3ccc(Cl)cc3Cl)c3ccc(Cl)cc3Cl)c2)cc1 (configuration not stated) | 7.94 µM (active) | 7.08 µM (active) | 7.08 µM (active) |  |  |  |  |  |  |  | 11.2 µM (active) | 11.2 µM (active) | 13.1 µM (active) | 3.55 µM (active) | 3.98 µM (active) | 4.47 µM (active) |  | 28.2 µM (active) |  |
| Cc1nc(-c2ccc(-c3ccc(C(=O)N4CCc5cc6c(cc54)C4(CCN(C)CC4)CO6)cc3)c(C)c2)no1 | 5.01 µM (active) | 11.2 µM (active) | 11.2 µM (active) | 8.91 µM (active) |  |  |  |  |  |  | 10 µM (active) |  |  | 12.6 µM (active) | 10 µM (active) | 11.2 µM (active) |  | inactive |  |
| CCCN1CCC[C@H](c2cccc(O)c2)C1 |  | 14.1 µM (active) |  |  | inactive | inactive | inactive | inactive | inactive | inactive | inactive | inactive | inactive | inactive | 11.2 µM (active) | inactive | inactive |  | inactive |
| c1ccc2sc(C3(N4CCCCC4)CCCCC3)cc2c1 | 10 µM (active) | 11.2 µM (active) | 10 µM (active) |  | inactive | inactive | inactive | inactive | inactive | inactive | inactive | inactive | inactive | 11.2 µM (active) | 7.94 µM (active) | 11.2 µM (active) |  | inactive |  |
| NC(CCP(=O)(O)O)C(=O)O (configuration not stated) | inactive | inactive | inactive | inactive | inactive | inactive | inactive | inactive | inactive | inactive | inactive | inactive | inactive | inactive | inactive | inactive | inactive | inactive |  |
| CNCCc1c[nH]c2ccc(O)cc12 | inactive | inactive | inactive | inactive | inactive | inactive | inactive | inactive | inactive | inactive | inactive | inactive | inactive | inactive | inactive | inactive | inactive |  |  |
